Sampled rows, rich in hits. Any-hit rate of the full collection: about 19%.
DT40 TDP1 no CPT – qHTS for Inhibitors of human tyrosyl-DNA phosphodiesterase 1 (TDP1): qHTS in cells in absence of CPT; AID 686978, 2013; 15% of 420,000 active; Potency, µM (highest dose often 46.2 µM), for the others: at the highest dose activity change, negative = growth inhibition, actives largely listed as inhibitors; DT40 Tdp1-/- hTDP1 cells, no CPT, ATP luminescence, 48 h; also: potency is read from the fitted curve at half-maximal effect; % is scaled to controls: 0 for no effect and ±100 for the full control effect; nearly all actives have a fitted effect of over 55% in size
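Readout: luminescence from CellTiter-Glo after 30 min in the dark at RT. Cells: DT40 Tdp1-/- with stable hTDP1, 400/well. Exposure: compounds alone, ≥48 hr, 37 °C.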
DT40 TDP1 CPT – DT40-hTDP1 cell growth loss with CPT | chicken DT40 Tdp1-/-;hTDP1 cells + 20 nM CPT, ATP luminescence, 48 h | AID 686979 | Potency, µM (doses to about 46.2 µM), without a hit: at the top dose activity change, negative = growth inhibition, hits mostly inhibitors | 12% of 420,000 active; also: potency is read from the fitted curve at half-maximal effect; % is scaled to controls: 0 for no effect and ±100 for the full control effect; nearly all actives have a fitted effect of over 55% in size
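Chicken DT40 Tdp1-/- cells stably complemented with human TDP1 were seeded at 400 cells/well in medium containing 20 nM camptothecin, exposed to pin-transferred compounds, and grown at 37 °C for at least 48 hr. Viability was read as ATP luminescence.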
IL-1B inflam inh – blocks inflammasome-driven IL-1 beta release; THP-1 LPS/ATP IL-1B secretion, AlphaLISA, 16 h; stronger effect = lower value; activity change, % at 57.5 µM; 4.7% of 360,000 active; in the data active = activity change below about -50%; inconclusive = mostly about -30% to -49%; also: % is scaled to controls: 0 for no effect and ±100 for the full control effect
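Secreted IL-1B measured by AlphaLISA bead assay after 16 h compound exposure of THP-1 cells; compounds (final up to 57.5 uM) added 1 h before LPS (250 ng/mL) and ATP (1.25 mM) stimulation; lower signal means less secretion.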
TGFb inhibitor – TGF-b pathway inhibition. HepG2 CAGA-GFP TGF-b/SMAD3 reporter, GFP fluorescence, 18 h; TGF-beta stimulated, 500 pg/mL final. 1.2% of 410,000 active. Potency, µM (series often up to 46.1 µM), inactives show at the top dose activity, negative = inhibition, hits mostly inhibitors. AID 588855; also: potency is read from the fitted curve at half-maximal effect; % is scaled to controls: 0 for no effect and ±100 for the full control effect; nearly all actives have a fitted effect of over 65% in size
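HEPG2 CAGA-GFP reporter cells (1000/well, DMEM with 1% FBS) received compounds, then recombinant TGF-beta at 500 pg/mL final for 18 hours at 37 degrees C. Per-cell GFP summed per well was normalised to unstimulated and stimulated DMSO controls before curve fitting.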
TDP1 block – blocks human tyrosyl-DNA phosphodiesterase 1. Q9NUW8. recombinant TDP1, AlphaScreen DNA substrate cleavage. Potency, µM (titrated, usually from 130 µM), for inactives: at the top dose activity change, negative = inhibition, actives largely listed as inhibitors. 0.28% of 350,000 active; also: potency is read from the fitted curve at half-maximal effect; % is scaled to controls: 0 for no effect and ±100 for the full control effect; nearly all actives have a fitted effect of over 40% in size
Target sequence (Q9NUW8 whole entry, looked up): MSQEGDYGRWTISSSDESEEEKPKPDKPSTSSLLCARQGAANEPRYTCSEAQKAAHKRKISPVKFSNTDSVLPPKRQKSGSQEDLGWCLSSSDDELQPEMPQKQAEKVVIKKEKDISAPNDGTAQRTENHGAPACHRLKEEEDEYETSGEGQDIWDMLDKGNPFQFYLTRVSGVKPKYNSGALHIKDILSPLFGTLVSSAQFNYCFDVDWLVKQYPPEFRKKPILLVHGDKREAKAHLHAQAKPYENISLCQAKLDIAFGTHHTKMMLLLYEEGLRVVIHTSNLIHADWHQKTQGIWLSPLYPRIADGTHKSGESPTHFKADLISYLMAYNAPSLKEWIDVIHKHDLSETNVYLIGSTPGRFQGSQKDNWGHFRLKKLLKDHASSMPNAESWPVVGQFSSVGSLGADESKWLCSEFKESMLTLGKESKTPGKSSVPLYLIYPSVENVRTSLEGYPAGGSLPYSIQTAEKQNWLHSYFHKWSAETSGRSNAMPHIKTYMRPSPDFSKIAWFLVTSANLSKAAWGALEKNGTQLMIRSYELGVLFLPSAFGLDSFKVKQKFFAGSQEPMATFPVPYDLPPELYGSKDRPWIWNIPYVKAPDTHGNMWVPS
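Compounds were preincubated with Tdp1 (1 nM final) for 15 min at room temperature before substrate (15 nM final) started a 5 min reaction; beads (10 ug/ml final) were then added for 10 min before AlphaScreen detection.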
HepG2 tox – counter-screen for TGF-b inhibitors: cytotoxicity in HepG2 cells; HepG2 CAGA-GFP viability, ATP luminescence, 18 h; 0.76% of 410,000 active; Potency, µM (doses to about 46.1 µM), for inactives: at the highest dose activity change, negative = cytotoxicity, most hits filed as cytotoxic; also: potency is read from the fitted curve at half-maximal effect
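CellTiter-Glo luminescence gave cytotoxicity after 18 hours at 37 degrees C. The cells were HepG2 CAGA-GFP in 1% FBS DMEM, stimulated with 500 pg/mL TGF-beta after compound addition. %Activity was normalised to no-cell wells (complete cell-killing) and DMSO (no toxicity), and curves were fitted and classified.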
Active calls of the source: *; i = inactive; ? = inconclusive; nt = not tested or not shown; [ ] = remark or other dose. Unless noted, calls follow the shape of the dose curve; as a rule, active = well fitted curve in the direction sought with a large enough effect; inconclusive = small, poorly fitted or top-dose-only effect, or another doubt; inactive = no such curve, though single readings can be large; an effect the other way counts as inactive or inconclusive.

SMILES	DT40 TDP1 no CPT	DT40 TDP1 CPT	IL-1B inflam inh	TGFb inhibitor	TDP1 block	HepG2 tox
C[C@@H]1NC(=O)N[C@@H]1CCCCCC(=O)O	-12%	-14%	-102*	9%	nt	0%
O=C(NCc1ccccn1)c1ccc(Cn2c(=S)[nH]c3ccccc3c2=O)cc1	?	-26%	20	6%	-5%	-14%
CCc1ccc(NC(=O)CSc2nc3n[nH]c(C)c3c(=N)n2-c2cccc(OC)c2)cc1	26µM*	18µM*	-19	11%	6%	-15%
COc1ccccc1C(=O)Nc1cc2c(cc1N1CCCC1)n(C)c(=O)c(=O)n2C	?	-1%	nt	5%	1%	-4%
O=C(Cc1ccc2c(c1)OCCO2)N/N=C/c1ccco1	-9%	2%	-14	4%	0%	-13%
Cn1ccc2c(-c3ccc(C(F)(F)F)cc3)cc3c(c21)C1CCC3O1 (configuration not stated)	16µM*	23µM*	4	?	nt	-26%
COc1ccc(-c2cc3nc(C)cc(-c4ccc(OC)cc4)n3n2)cc1	?	?	38	-27%	nt	-40%
CCc1cc(Cn2nc(-c3ccccc3)cc2C(=O)NCC2CC2)on1	-30%	?	21	-5%	-6%	-23%
CCOCCCNC(=O)c1ccc2c(=O)n(CCc3ccccc3)c(=O)[nH]c2c1	-19%	-3%	nt	1%	9%	-18%
COc1cccc(Nc2nc(C(N)Cc3ccc(C(F)(F)F)cc3)cs2)n1 (configuration not stated)	12µM*	9.2µM*	?	?	nt	10µM*
COc1cc(OC)c(/C=C/c2cc3ccccc3c[n+]2C)c(OC)c1	1µM*	0.5µM*	nt	7.9µM*	nt	-37%
C[C@@H]1CCCCO[C@H](CN(C)S(=O)(=O)c2cccs2)[C@@H](C)CN([C@H](C)CO)C(=O)c2cc(NC(=O)C3CCCCC3)ccc2O1	26µM*	18µM*	-4	30%	nt	-2%
Cc1cc(Cl)ccc1OC(C)C(=O)Nc1cccc(S(=O)(=O)N2CCOCC2)c1 (configuration not stated)	?	?	?	-13%	nt	-4%
Cc1cc2c(nc1C)CCCCN2C[C@H](O)CN1CCCc2nc(-c3ccc(Br)cc3)ccc21	nt	nt	nt	nt	11%[21 µM]	nt
C=CCC1C=CCC(CC=C)N1C(=O)c1ccccc1[N+](=O)[O-] (configuration not stated)	?	13µM*	-19	-4%	2%	-3%
CCCCC[C@H](O)/C=C/C=C\C=C\C=C\[C@@H](O)[C@@H](O)CCCC(=O)O	0%[0.628 µM]	-2%[0.628 µM]	nt	nt	6%	nt
NC(=O)CC(NC(=O)c1ccc(Br)cc1)c1ccc(N2CCN(c3ccc(F)cc3)CC2)c([N+](=O)[O-])c1 (configuration not stated)	23µM*	26µM*	-10	-22%	8%	-33%
CC(=O)NCCNC(=O)CCCc1nnc2n(C)c(=O)c3sccc3n12	-8%	6%	nt	3%	3%	0%
COc1ccc(CC(=O)NCCS(=O)(=O)N2CCN(c3ccc(F)cc3)CC2)cc1OC	?	?	40	-11%	4%	10%
COc1ccc(-n2c(-c3ccc(Br)cc3)c[n+]3c2CCc2ccccc2-3)cc1	0.92µM*	1.6µM*	-59*	?	8%	-36%
NC(=O)c1nsc(C(=O)N(c2ccc(F)cc2)C(C(=O)NCC2CCCO2)c2c[nH]c3ccccc23)c1N (configuration not stated)	?	?	-60*	20%	4%	3%
O=C(Nc1ccccc1C(F)(F)F)c1ccc(CN2CCC(Cc3ccccc3)CC2)cc1	-96%	18µM*	-52*	?	3%	-52%

Compound activity from PubChem.
